Screening data (PubChem BioAssay)
GPR151 ag: activates the human receptor GPR151; Q8TDV0; PathHunter beta-arrestin GPR151 cells, luminescence; activation, % at 11.2 µM; actives 1% (n = 650,000); AID 1508602; in the data active means activation above about 4.9%;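 further: 0% = median of compound wells and 100% = cells with positive control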
FBW7 act: human FBW7 E3 ligase activation, primary screen. Q969H0. AlphaScreen FBW7–phospho-cyclin E peptide binding, activator screen. normalized activity (activation), % at 26.1 µM. actives 0.13% (n = 650,000). AID 1259310; in the data active means normalized activity above about 1.9%;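 further: purified mutant Fbw7 with reduced substrate affinity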
TEAD-YAP block: TEAD-YAP interaction inhibition; HEK-TIYL cells, TEAD-Gal4/YAP UAS-luciferase luminescence; inhibition, % at 9.12 µM; actives 1.4% (n = 640,000); AID 1259422; in the data active means inhibition above about 32%;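 further: 0% = median of test compound wells and 100% = reference inhibitor wells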
MITF primary: inhibitors of human MITF | actives 0.91% (n = 650,000) | AlphaScreen MITF homodimerization, bead proximity signal | inhibition, % at 2.6 µM; in the data active means inhibition above about 50%;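 further: 0% = vehicle wells with protein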
GPR151 conf act: human GPR151 activation, confirmation screen | activation, % at 11.2 µM | GPR151 PathHunter beta-arrestin cells, luminescence, 90 min; % of EA-reagent control over plate median | 6,700 tested, under 10 active | AID 1508609 | shares compounds with GPR151 ag;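 active means mean percent activation across replicates above the confirmation screen cutoff of 4.91%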
GPR119 ag: activates human GPR119 in a GPR151 counter-screen. AID 1508611. GPR119 PathHunter beta-arrestin cells, luminescence, 90 min; 0 = compound-well median, 100 = enzyme-acceptor control. shares compounds with GPR151 ag. actives 0.3% (n = 6,700). activation, % at 11.2 µM;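 active means mean percent activation in the counterscreen above 29.09%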;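 further: counterscreen on off-target GPR119 to flag nonselective hits from the GPR151 activator screen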
Target sequence (Q8TDV5 whole entry, looked up): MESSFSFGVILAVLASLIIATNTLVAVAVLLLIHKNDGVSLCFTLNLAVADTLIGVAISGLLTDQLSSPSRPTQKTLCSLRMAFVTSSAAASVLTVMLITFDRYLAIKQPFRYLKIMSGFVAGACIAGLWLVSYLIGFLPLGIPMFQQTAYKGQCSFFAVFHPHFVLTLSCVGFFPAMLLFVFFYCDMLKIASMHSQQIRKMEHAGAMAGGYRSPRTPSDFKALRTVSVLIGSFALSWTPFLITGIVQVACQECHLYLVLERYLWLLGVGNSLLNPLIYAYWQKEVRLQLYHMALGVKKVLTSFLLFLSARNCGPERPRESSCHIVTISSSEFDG
* = called active by the depositor; . = no result shown. Hits are enriched below; roughly 3.4% of the tested compounds scored in any of these assays.

SMILES | GPR151 ag | FBW7 act | TEAD-YAP block | MITF primary | GPR151 conf act | GPR119 ag
CSc1ncc(CN2CCN(CC(C)(C)C)C(CCO)C2)cn1 (centres undefined) | 5.8* | 0 | 1 | -2 | 0 | 2
CN(Cc1ccccc1)C(=O)c1ccc2c(=O)n(CCc3ccccc3)c(SCc3cccc([N+](=O)[O-])c3)nc2c1 | 11* | 0 | 1 | -5 | -1 | -16
COc1ccc(NC(=O)c2sc3nc4c(cc3c2N)C(=O)CCC4)cc1 | 10* | 0 | 5 | 5 | 1 | 12
COc1ccc(OC(C)C(=O)Nc2cc(Cl)ccc2C)cc1 (centres undefined) | 9.3* | 1 | 15 | 6 | -1 | -4
CC(C)(C)n1nc(-c2ccccc2)c2c(N)ncnc21 | 5.2* | . | . | . | 0 | -1
Cc1cc2c(c(-c3ccc(C(N)=O)cn3)c1)OC(CNC(=O)C13CC4CC(CC(C4)C1)C3)C2 (centres undefined) | 7.1* | 0 | 0 | -9 | 0 | -3
CCCN(CCC)S(=O)(=O)c1ccc(C(=O)Nc2ccc([N+](=O)[O-])cc2OC)cc1 | 1 | 0 | 0 | 3 | . | .
O=C(N/N=C/c1ccc([N+](=O)[O-])cc1)C(=O)Nc1ccccc1 | 0 | 0 | -17 | 2 | . | .
Cc1cccc(NC(=O)c2ccc(Br)c(S(=O)(=O)N3CCOCC3)c2)c1 | 0 | 0 | 6 | 6 | . | .
C=CCNC(=O)N1CCc2nc(-c3ccc(OC)cc3C)c3c(c2C1)CO[C@@H](c1ccccc1)C3 | 1 | 0 | . | 2 | . | .
OCc1cccc(-c2ccc3c(-c4ccc(N5CCNCC5)cc4)[nH]nc3n2)c1 | -1 | 1 | -2 | 23 | . | .
CN1CCN(CCCNC(=O)CCCNC(=O)Cn2cnc3sc4c(c3c2=O)CCCC4)CC1 | 6.0* | 0 | -4 | 14 | 0 | 0
O=C(NCCCN1CCOCC1)c1cc(S(=O)(=O)N2CCOCC2)ccc1Sc1ccc(Br)cc1 | 5.6* | 0 | -8 | -5 | -1 | 5
Cc1[nH]n2c(=O)cc(Cc3ccccc3)nc2c1C#N | -1 | 1 | -12 | 7 | . | .
CCn1c(SCCc2ccccc2)nc2c1c(=O)[nH]c(=O)n2C | -1 | 0 | -7 | -7 | . | .
Cc1ccc(S(=O)(=O)N2CCN(CC3CC=CCC3)CC2)cc1 (centres undefined) | 0 | 0 | 1 | 34 | . | .
CC(C)NC(=O)CN(c1cccc2ccccc12)S(C)(=O)=O | 8.4* | 0 | 3 | -16 | 0 | -2
C=CCc1cccc(/C=N/NC(=O)CCCO)c1O | 0 | 0 | 6 | 29 | . | .
Cn1cnnc1SCC(=O)NC1=NN=C(c2ccccc2)CS1 | 0 | -1 | 2 | -2 | . | .
Cc1cnc(Nc2ccc(N3CCOCC3)cc2)nc1NCc1cccnc1 | 0 | 0 | -9 | 8 | . | .
O=C(N[C@H]1CCCCNC1=O)c1ccc(CN2CCC(c3ccccc3)CC2)[nH]c1=O | 5.3* | 0 | 3 | -13 | 0 | 6
COCCCNC(=O)CCCc1cn(C)c2ccccc12 | 6.6* | 0 | -8 | -6 | 0 | 1
CSCCC(NC(=O)c1ccc(Cl)c([N+](=O)[O-])c1)C(=O)O (centres undefined) | 5.3* | 0 | 5 | 0 | 2 | 12
COc1ccc(C(C)=O)cc1CN(C)C | 6.6* | 0 | -8 | 5 | 2 | 3
NC(c1nc2ccc(-c3ccncc3)cc2[nH]1)c1ccc(F)cc1F (centres undefined) | 1 | -1 | -21 | 34 | . | .
SMILES | GPR151 ag | FBW7 act | TEAD-YAP block | MITF primary | GPR151 conf act | GPR119 ag
COc1cc(C2NC(=O)NC(C)=C2C(C)=O)cc([N+](=O)[O-])c1O (centres undefined) | 7.8* | 0 | 9 | 24 | 1 | 10
O=C(CCCn1c(=S)[nH]c2ccccc2c1=O)Nc1cccc2c1CCCC2 | 5.5* | 0 | -5 | 1 | 0 | 12
Nc1cccc(Cl)c1C(=O)O | -1 | 0 | -6 | -4 | . | .
O=C(O)CC1S/C(=N/N=C/c2cccc(Cl)c2Cl)NC1=O (centres undefined) | -1 | 0 | 2 | 0 | . | .
O=C(CN1C(=O)C(=O)N(Cc2ccccc2)C1=O)NCCN1C(=O)CSC1=O | -1 | 0 | 2 | 2 | . | .
CCOc1ccc(NC(=O)CC2Sc3ccc(C(F)(F)F)cc3NC2=O)c([N+](=O)[O-])c1 (centres undefined) | 5.0* | 0 | -2 | 9 | 0 | 8
O=c1cc(-c2ccc3c(c2)OCCO3)oc2ccc([N+](=O)[O-])cc12 | -1 | 0 | -9 | 10 | . | .
CCCCC1=CC2=C(c3ccco3)C(=O)C(C)(OC(=O)c3ccc(OC)cc3)C(=O)C2=CO1 (centres undefined) | -1 | 0 | . | 21 | . | .
O=C(Cn1cncn1)N1CCN(c2ncccn2)CC1 | 7.0* | 0 | -6 | -3 | 0 | 10
COc1ccc(CCNC(=O)C(=O)NCCC(C)C)cc1OC | -1 | 0 | 0 | 16 | . | .
O=C(NC(=O)c1ccccc1)Nc1ccc(Br)cc1 | 6.1* | 0 | -20 | -10 | -1 | -11
CC(NC(=O)Nc1ccc(F)cc1F)c1ccc2c(c1)OCO2 (centres undefined) | 7.2* | 0 | -5 | 7 | 1 | 0
Cc1ccn(CCC(=O)NCC2Cc3cc(-c4cnccn4)cc(Cl)c3O2)n1 (centres undefined) | 12* | 0 | -1 | -9 | 1 | 16
Cc1cccc(-n2cc(-c3ccccc3)c3c(N4CCCC(C)C4)ncnc32)c1 (centres undefined) | -3 | 0 | 4 | 12 | . | .
COc1cccc(CNC(=O)c2ccc(CNc3c(N4CCOCC4)c(=O)c3=O)cc2)c1 | 8.6* | 0 | -12 | 1 | -1 | -6
CCN(CC)c1ccc(C(=O)NCCc2ccccc2)cc1 | 7.0* | 0 | -47 | 6 | 0 | 7
Cc1ccc(C(=O)Nc2nnc(S(=O)(=O)N3c4ccccc4CC3C)s2)cc1 (centres undefined) | 5.6* | 0 | -3 | -4 | 0 | -2
Cc1ccc(C(O)CNC(=O)/C=C/c2cccs2)o1 (centres undefined) | -1 | 1 | -7 | 16 | . | .
O=[N+]([O-])c1cc(-c2ncnn2-c2ccccc2C(F)(F)F)ccc1Cl | 2 | 1 | -8 | 10 | . | .
CC1=NN(c2ccccc2)C(=O)C1/C=C1\C(=O)NC(=O)N(c2ccc3c(c2)OCO3)C1=O (centres undefined) | 1 | 0 | 0 | 4 | . | .
CCOC(=O)c1cnc2c(OC)cccc2c1Nc1cccc(C(=O)O)c1 | 5.3* | 0 | -3 | 11 | 2 | 12
O=C(O)CCN1C(=O)/C(=C\c2cccc(O)c2)SC1=S | -1 | 0 | 8 | 18 | . | .
CCCN(c1ccc(OCC)cc1)c1ncnc2nc[nH]c12 | -1 | 1 | 18 | 9 | . | .
COc1ccc(S(=O)(=O)NCC(c2ccco2)N(C)C)cc1F (centres undefined) | 6.5* | 0 | -5 | 11 | -1 | -8
Cc1ccc(C2=CC(c3ccc(C)cc3)n3ncnc3N2)cc1 (centres undefined) | -1 | 0 | -45 | -6 | . | .
Cc1ccc(C(=O)N(C)c2ccccc2)cc1 | 5.0* | 0 | -4 | 12 | -1 | -5
